This is a sample that favours compounds with a hit; in the whole collection about 1.5% have one here.
MCL1 BIM primary = MCL1-BIM-BH3 interaction inhibition (human) | Q07820 | GST-MCL1 / FITC-Bim-BH3 fluorescence polarization | inhibition, % at 10.9 µM | 320,000 compounds, 0.68% hits;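 active = inhibition above the mean inhibition of all tested compounds plus 3 SD, set per campaign, cut at about 40% in these data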;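 also: higher means more loss of mP so more displacement of Bim peptide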
IDE cell inh = inhibits human insulin-degrading enzyme in HEK cells | P14735 | FAbetaB cleavage, fluorescence polarization | inhibition, % at 5.59 µM | 320,000 compounds, 0.41% hits;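 active = percent inhibition above the average of all tested compounds plus 3 SD, set per screening campaign, cut at about 16% in these data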;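 also: IDE supplied by intact live HEK cells; FP after avidin binding of uncleaved biotin substrate so inhibition keeps polarization high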
Target sequence (P14735 whole entry, looked up): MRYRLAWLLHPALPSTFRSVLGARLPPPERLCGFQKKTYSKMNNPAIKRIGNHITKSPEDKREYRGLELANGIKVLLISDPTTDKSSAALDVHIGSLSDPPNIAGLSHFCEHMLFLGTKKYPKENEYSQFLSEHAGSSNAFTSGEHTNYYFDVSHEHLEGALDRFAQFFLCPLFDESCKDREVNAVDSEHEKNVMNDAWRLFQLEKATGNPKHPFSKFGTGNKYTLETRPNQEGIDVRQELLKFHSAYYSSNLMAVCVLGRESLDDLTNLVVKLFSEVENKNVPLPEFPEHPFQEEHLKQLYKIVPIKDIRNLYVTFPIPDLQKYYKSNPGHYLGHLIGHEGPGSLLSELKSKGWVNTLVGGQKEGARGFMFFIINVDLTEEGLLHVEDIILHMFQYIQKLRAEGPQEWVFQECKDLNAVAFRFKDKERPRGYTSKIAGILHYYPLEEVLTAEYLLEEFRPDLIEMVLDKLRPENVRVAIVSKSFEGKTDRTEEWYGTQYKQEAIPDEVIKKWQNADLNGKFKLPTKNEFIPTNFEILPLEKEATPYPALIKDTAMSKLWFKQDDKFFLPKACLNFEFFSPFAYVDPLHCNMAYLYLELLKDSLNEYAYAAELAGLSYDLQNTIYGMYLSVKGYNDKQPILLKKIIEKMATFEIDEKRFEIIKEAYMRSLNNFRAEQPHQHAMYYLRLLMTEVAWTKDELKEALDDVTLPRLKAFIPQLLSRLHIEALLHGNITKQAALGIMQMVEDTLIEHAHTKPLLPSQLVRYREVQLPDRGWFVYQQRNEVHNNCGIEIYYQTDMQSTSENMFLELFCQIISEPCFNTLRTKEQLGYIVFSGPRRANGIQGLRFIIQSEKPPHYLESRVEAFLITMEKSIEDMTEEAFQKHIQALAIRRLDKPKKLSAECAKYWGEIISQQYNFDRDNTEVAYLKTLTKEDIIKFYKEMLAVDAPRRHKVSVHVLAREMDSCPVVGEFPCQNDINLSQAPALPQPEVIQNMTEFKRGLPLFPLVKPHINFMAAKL
GLD-1 TGE inh = GLD-1-TGE RNA interaction inhibition (C. elegans). 320,000 compounds, 0.44% hits. Q17339. inhibition, % at 5.96 µM. AID 2280. purified GLD-1 + fluorescein TGE RNA, fluorescence polarization;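 active = percent inhibition above a per-plate cutoff, the plate mean of test compounds plus 3 SD, cut at about 30% in these data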
BCLXL inh = Bcl-xL (human) inhibition. GST-Bcl-xL / FITC-Bim BH3 peptide fluorescence polarization. AID 2129. inhibition, % at 10.9 µM. Q07817. 320,000 compounds, 0.7% hits;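 active = inhibition above the mean of all tested compounds plus 3 SD, cutoff set per campaign, cut at about 30% in these data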;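 also: inhibitors lower millipolarization by displacing the labeled peptide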
MEX-5 binding = C. elegans MEX-5 TCR-2 RNA binding activity | activity score (negative = inhibition of binding), % at 10 µM | MEX-5/FITC-TCR2 RNA binding, fluorescence polarization; hits give low values | AID 1832 | 300,000 compounds, 0.38% hits;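 active = inhibition past about -25% in most replicates, and total fluorescence under double the plate's negative control median, limit read from the data; inconclusive = replicates evenly split on the limit, or fluorescence at least double controls; inactive = too little inhibition in most replicates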
IDE cell activ = boosts human insulin-degrading enzyme activity in HEK cells; FAbeta-B cleavage, fluorescence polarization; 0% vehicle, 100% cell-free pure enzyme wells; activation, % at 5.96 µM; AID 493087; 340,000 compounds, 0.073% hits;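 active = activation above the mean of all tested compounds plus 3 SD, set per screening campaign, cut at about 17% in these data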
IDE inh confirm = cellular human IDE inhibition, confirmation; shares compounds with IDE cell inh; HEK cells, FAbetaB cleavage, fluorescence polarization; inhibition, % at 5.59 µM; 1,200 compounds, 51% hits; AID 435028;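 active = mean inhibition across triplicate wells above the cutoff set by the earlier primary insulin-degrading enzyme screen, cut at about 16% in these data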
HEK cytotox = HEK cell cytotoxicity, counter-screen for IDE inhibitors; shares compounds with IDE cell inh; HEK293 cytotoxicity, ATP luminescence; inhibition, % at 5.59 µM; 1,200 compounds, 28% hits; in the data active = inhibition above about 22%
Hits are given with their value.

`COc1cc(C=C(c2nc3ccccc3s2)c2nc3ccccc3s2)ccc1O` gave MCL1 BIM primary 43, IDE cell inh 27, GLD-1 TGE inh inactive, BCLXL inh 41, MEX-5 binding inactive, IDE cell activ inactive, IDE inh confirm 59 and HEK cytotox inactive.
Screening Cc1ccc(C(=O)OCC(=O)NNC(=O)c2ccccc2)c(O)c1 returned MCL1 BIM primary inactive, IDE cell inh inactive, GLD-1 TGE inh inactive, BCLXL inh inactive, MEX-5 binding inactive and IDE cell activ inactive.
For CCCCCCSc1cc(-c2nc3cc(C)ccn3c2NCCCC)ccc1OC the results were MCL1 BIM primary inactive, IDE cell inh inactive, GLD-1 TGE inh inactive, BCLXL inh inactive, MEX-5 binding inactive and IDE cell activ inactive.
CCOC(=O)c1c(C)n(-c2ccc(C)cc2)c2ccc(OCC(O)CNCCCO)cc12 (stereo not given) was read as MCL1 BIM primary inactive, IDE cell inh 17.0, GLD-1 TGE inh inactive, BCLXL inh inactive, MEX-5 binding inactive, IDE cell activ inactive, IDE inh confirm inactive and HEK cytotox inactive.
For CC(=O)c1ccc(N2CCN(c3ccnc4cc(Cl)ccc34)CC2)cc1 the results were MCL1 BIM primary inactive, IDE cell inh 25, GLD-1 TGE inh inactive, BCLXL inh inactive, MEX-5 binding inactive, IDE cell activ inactive, IDE inh confirm 18 and HEK cytotox 39.
Screening COc1cc(OC)c(OC)cc1/C=N/NC(=O)CCc1c(C)n[nH]c1C returned MCL1 BIM primary inactive, IDE cell inh inactive, GLD-1 TGE inh inactive, BCLXL inh inactive, MEX-5 binding inactive and IDE cell activ inactive.
`C=CCN1C(=O)/C(=C/c2ccc(O)c(OC)c2)S/C1=N/c1nccs1` gave MCL1 BIM primary inactive, IDE cell inh 153.8, GLD-1 TGE inh inactive, BCLXL inh inactive, MEX-5 binding inactive, IDE cell activ inactive, IDE inh confirm 25.9 and HEK cytotox inactive.
`CCCN(C(=O)CSc1nc(C2CC2)n(-c2ccccc2)n1)C1CCS(=O)(=O)C1` (stereo not given) gave MCL1 BIM primary inactive, IDE cell inh inactive, GLD-1 TGE inh inactive, BCLXL inh inactive and IDE cell activ inactive.
For Nc1nc(NCCO)nc(N2CCCCCC2)c1[N+](=O)[O-] the results were MCL1 BIM primary inactive, IDE cell inh inactive, GLD-1 TGE inh inactive, BCLXL inh inactive, MEX-5 binding inactive and IDE cell activ inactive.
Screening CCC1(CC)NC(=O)N(CC(=O)OCC(=O)Nc2sccc2C#N)C1=O returned MCL1 BIM primary inactive, IDE cell inh inactive, GLD-1 TGE inh inactive, BCLXL inh inactive, MEX-5 binding inactive and IDE cell activ inactive.
For COCCNC(=O)CCc1nnc2ccc(N3CCC(C)CC3)nn12 the results were MCL1 BIM primary inactive, IDE cell inh inactive, GLD-1 TGE inh inactive, BCLXL inh inactive, MEX-5 binding inactive and IDE cell activ inactive.
Screening O=C(C1=C[C@H](c2coc3ccccc3c2=O)C[C@H](OCCCCO)O1)N1CCN(Cc2ccc3c(c2)OCO3)CC1 returned MCL1 BIM primary inactive, IDE cell inh 17.3, GLD-1 TGE inh inactive, BCLXL inh inactive, MEX-5 binding inactive, IDE cell activ inactive, IDE inh confirm inactive and HEK cytotox inactive.
Screening CCC(COC(C)=O)Nc1nc2c([nH]1)c(=O)n(C)c(=O)n2C (stereo not given) returned MCL1 BIM primary inactive, IDE cell inh inactive, GLD-1 TGE inh inactive, BCLXL inh inactive, MEX-5 binding inactive and IDE cell activ inactive.
For Cc1ccc(C(=O)N2CCN(c3ncnc4c(C)csc34)CC2)cc1 the results were MCL1 BIM primary inactive, IDE cell inh 18.6, GLD-1 TGE inh inactive, BCLXL inh inactive, MEX-5 binding inactive, IDE cell activ inactive, IDE inh confirm inactive and HEK cytotox inactive.
`Cc1ccc(NC(=O)C(=O)Nc2ccc(C)cn2)nc1` gave MCL1 BIM primary inactive, IDE cell inh inactive, GLD-1 TGE inh inactive, BCLXL inh inactive, MEX-5 binding inactive and IDE cell activ inactive.
O=S(=O)(NC1=NCCC1)c1cccc(NC(=S)NCCc2ccccc2)c1 was read as MCL1 BIM primary inactive, IDE cell inh 22.5, GLD-1 TGE inh inactive, BCLXL inh inactive, MEX-5 binding inactive, IDE cell activ inactive, IDE inh confirm inactive and HEK cytotox inactive.
For CCO[C@H]1OC(C(=O)NCc2ccccc2)=C[C@@H](c2ccccc2)[C@@H]1CCCO the results were MCL1 BIM primary inactive, IDE cell inh inactive, GLD-1 TGE inh inactive, BCLXL inh inactive, MEX-5 binding inactive and IDE cell activ inactive.
Screening CC1(C)Cc2ccccc2C(NNC(=O)c2cccnc2)=N1 returned MCL1 BIM primary inactive, IDE cell inh inactive, GLD-1 TGE inh inactive, BCLXL inh inactive, MEX-5 binding inactive and IDE cell activ inactive.
For CCC(C)(C)n1nnnc1C(c1ccc2ncccc2c1)N1CCN(c2nc3ccccc3s2)CC1 (stereo not given) the results were MCL1 BIM primary inactive, IDE cell inh 18.1, GLD-1 TGE inh inactive, BCLXL inh inactive, MEX-5 binding inactive, IDE cell activ inactive, IDE inh confirm inactive and HEK cytotox 25.9.
Screening O=C(NCC(=O)N(c1cccnc1)C(C(=O)NC1CCCCC1)c1ccccc1F)c1ccco1 (stereo not given) returned MCL1 BIM primary inactive, IDE cell inh inactive, GLD-1 TGE inh inactive, BCLXL inh inactive, MEX-5 binding inactive and IDE cell activ inactive.
For CC(NC(=O)c1ccc(N(C)C)c([N+](=O)[O-])c1)c1ccc(-n2ccnc2)cc1 (stereo not given) the results were MCL1 BIM primary inactive, IDE cell inh 19.1, GLD-1 TGE inh inactive, BCLXL inh inactive, MEX-5 binding inactive, IDE cell activ inactive, IDE inh confirm inactive and HEK cytotox inactive.
COc1cc2nc(SCc3ccc(F)cc3)n(Cc3cccs3)c(=N)c2cc1OC was read as MCL1 BIM primary inactive, IDE cell inh inactive, GLD-1 TGE inh inactive, BCLXL inh inactive, MEX-5 binding inactive and IDE cell activ inactive.
For CCCCOCCCNc1ncnc2c1[nH]c1ccccc12 the results were MCL1 BIM primary inactive, IDE cell inh 24.7, GLD-1 TGE inh inactive, BCLXL inh inactive, MEX-5 binding inactive, IDE cell activ inactive, IDE inh confirm inactive and HEK cytotox 72.8.
For C/C(=N/NC(=O)CN1CCN(Cc2ccccc2Cl)CC1)c1cccnc1 the results were MCL1 BIM primary inactive, IDE cell inh 23.4, GLD-1 TGE inh inactive, BCLXL inh inactive, MEX-5 binding inactive, IDE cell activ inactive, IDE inh confirm inactive and HEK cytotox inactive.
For O=S(=O)(Nc1ccc(O)c2ccccc12)c1cccs1 the results were MCL1 BIM primary inactive, IDE cell inh inactive, GLD-1 TGE inh inactive, BCLXL inh inactive, MEX-5 binding inactive and IDE cell activ inactive.
`C=C(C)COc1ccc2c(CC)cc(=O)oc2c1` gave MCL1 BIM primary inactive, IDE cell inh inactive, GLD-1 TGE inh inactive, BCLXL inh inactive, MEX-5 binding inactive and IDE cell activ inactive.

From PubChem BioAssay
